According to PubChem BioAssay AID1240 (Sanford-Burnham Center for Chemical Genomics, 2008):
Screen size: about 50,000 compounds; about 800 (1.6%) showed an effect of 50% or more. For the sample, strong results were picked, then their nearest neighbours and some compounds at random.

biological target: Bcl-2-like protein 10 (Homo sapiens) (UniProt Q9HD36); assay: TR3 peptide-Bcl-B binding displacers, biochemical primary FP assay, phenotype converters (AID 1240); conditions: GST-Bcl-B / FITC-TR3 peptide fluorescence polarization; stronger effect = higher value; compound at 3.75 mg/L;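 further: 0% = Bcl-B with tracer peptide and DMSO and 100% = tracer peptide lacking Bcl-B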
Sequence (Q9HD36 whole entry, looked up): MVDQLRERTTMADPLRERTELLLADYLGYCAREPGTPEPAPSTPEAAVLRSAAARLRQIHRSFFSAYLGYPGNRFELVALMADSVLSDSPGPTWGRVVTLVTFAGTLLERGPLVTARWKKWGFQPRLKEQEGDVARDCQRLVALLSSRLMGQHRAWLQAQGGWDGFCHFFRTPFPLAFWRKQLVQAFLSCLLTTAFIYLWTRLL

SMILES | displacement [%]
COc1ccc(-c2nc(-c3cc(OC)c(OC)c(OC)c3)no2)cc1OC | -5.7
CCOc1ccc(/C=C2/NC(=S)NC2=O)cc1 | 10.8
COc1ccc(N(CC(=O)Nc2cccc(C)c2)S(=O)(=O)c2ccc(C)cc2)c(OC)c1 | 3.6
O=C(O)CCCCCN1C(=O)C(=O)/C(=C(/O)c2ccccc2)C1c1ccc([N+](=O)[O-])cc1 (configuration not stated) | -3.9
O=C(CCN1C(=O)/C(=C/c2cccs2)SC1=S)Nc1ccccn1 | 126
Cc1cc(C)cc(N2C(=O)NC(=O)/C(=C\c3ccccc3C)C2=O)c1 | 6.3
COC(=O)c1c(NC(=O)c2ccco2)sc2c1CCC(C)C2 (configuration not stated) | 0.1
O=C(Nc1ccccn1)c1cc(-c2ccc(Cl)c(Cl)c2)nc2ccccc12 | 10
COc1ccc(/C=C2/Sc3ccccc3C2=O)cc1[N+](=O)[O-] | -5.3
COc1ccc(NC(=O)c2ccc(OC)c(OC)c2)cc1Cl | 20.4
O=C(Nc1cccc(NC(=O)c2ccc(Cl)cc2Cl)c1)c1ccc(-c2ccc([N+](=O)[O-])cc2)o1 | 106
COc1ccc(C=C2C(=O)N(c3ccc(C)cc3)C(=S)N(c3ccc(C)cc3)C2=O)cc1C(=O)O | 15
COc1cccc(C(=O)Nc2ccc3oc(-c4ccc(F)cc4Cl)nc3c2)c1 | 17.1
Cc1cc(/C=C2/SC(=O)NC2=O)c(-c2ccccc2)n1-c1ccccc1 | -9.6
CC(=O)C1=C(O)C(=O)N(CCN2CCNCC2)C1c1cccc(F)c1 (configuration not stated) | -17.2
CCOC(=O)c1c(-c2ccccc2)csc1NC(=O)c1ccc(C)cc1 | -5.7
COc1ccc(CC(=O)N2CCN(c3cccc(Cl)c3)CC2)cc1OC | 2
O=C1/C(=C/c2ccc(Br)o2)Sc2ccccc21 | 92.7
CCC(=O)Nc1ccc(NC(=O)/C=C/c2ccc(-c3ccc(Cl)cc3Cl)o2)cc1 | -14.5
Cc1ccc(N2C(=O)/C(=C/c3ccc(Oc4ccc([N+](=O)[O-])cn4)cc3)C(=O)NC2=S)c(C)c1 | 7.3
CC(=O)c1ccc(NC(=O)c2ccc(-c3ccc(Cl)cc3Cl)o2)cc1 | -1.3
N#C/C(=C/c1ccc(-c2ccc(S(N)(=O)=O)cc2)o1)C(=O)Nc1ccccc1 | -0.4

SMILES | displacement [%]
Cn1c(/C=C/c2cn(C)c3ccccc23)nc2ccccc2c1=O | 40.9
O=c1/c(=C\c2ccccc2OCc2cccc3ccccc23)sc2nc3ccccc3n12 | 104
CCOc1ccc(C(=O)Nc2ccc3c4c(cccc24)CC3)cc1[N+](=O)[O-] | 14.7
CN(C)c1cccc2c(C(NS(=O)(=O)c3ccccc3)C(Cl)(Cl)Cl)ccc(N(C)C)c12 (configuration not stated) | 144
COc1ccc(CCN2C(=O)C3C4c5ccccc5C(C)(c5ccccc54)C3C2=O)cc1OC (configuration not stated) | -1.3
N=C(SC1CC(=O)N(c2ccccc2Cl)C1=O)N1N=C(c2cccs2)CC1c1ccc(Br)cc1 (configuration not stated) | 1.4
O=C(Cc1ccc(Cl)cc1)NNC(=O)C1CCCO1 (configuration not stated) | 2.5
CN1CCN(Cc2c(O)ccc3c(=O)c(-c4ccccc4)coc23)CC1 | -1.7
O=C1c2ccccc2C(=O)c2c1cc(NC1CCCCC1)c1nsnc21 | 15.8
NS(=O)(=O)c1ccc(-c2ccc(/C=C3\Sc4ccccc4C3=O)o2)cc1 | -71.8
O=C(Nc1ccc2nn(-c3ccc(Cl)cc3)nc2c1)c1ccccc1I | 7.4
COC(=O)c1cc(-c2ccc(OC)cc2)nc2ccc(Br)cc12 | -4.1
COc1ccc(Cc2noc(-c3ccccc3C)n2)cc1 | -6.7
COC(=O)C1=C(C)N(c2cccc(C)c2)C(=O)/C1=C\c1ccc(C(=O)O)cc1 | 6.9
COc1ccc(-c2cc(C(F)(F)F)n3nc(C(=O)NCCN4CCOCC4)c(Cl)c3n2)cc1 | -10.2
CCn1c2ccccc2c2cc(NC(=O)Cc3ccc(OC)c(OC)c3)ccc21 | -5.2
COc1ccc(/C=C2\SC(N3CCCC3)=NC2=O)c(OC)c1 | -18.5
O=C1S/C(=C\c2ccc(Br)o2)C(=O)N1c1ccc(Cl)cc1 | 88.9
CCOC(=O)C(C)Oc1ccc2c(C)c(CC)c(=O)oc2c1 (configuration not stated) | -3.1
COc1ccc(/C(N)=N/OC(=O)c2ccc(Cl)cc2)cc1 | 83.7
CC(C)C1=NN2C(=N)/C(=C/c3ccc(-c4ccc(F)c(Cl)c4)o3)C(=O)N=C2S1 | 146
O=C(N/N=C/c1ccccc1)c1cc(Br)ccc1O | 7.4

SMILES | displacement [%]
CC(Oc1ccccc1)C(=O)N1CCC(Cc2ccccc2)CC1 (configuration not stated) | 3.1
CCOc1cccc(=[O+]CC)c2c(C)oc(C)c12 | 154
O=C(O)c1ccc(Cl)c(S(=O)(=O)N2CCCC2)c1 | 5.8
O=C(CSc1ncn[nH]1)c1ccc(Br)cc1 | 8.5
Cc1ccsc1/C=C(\C#N)c1nc(-c2cccc([N+](=O)[O-])c2)cs1 | 147
COC(=O)c1ccccc1-c1ccc(/C=C2/SC(=S)N(CC(=O)O)C2=O)o1 | 5.3
Cc1ccc(NCC(=O)N/N=C\c2ccc(OCc3ccccc3)cc2)cc1 | 6.5
Cc1ccc(C(=O)/C=C/c2ccc(-c3ccc(Cl)cc3)o2)cc1 | 17.9
CCOc1cc(/C=C2/SC(=S)N(C)C2=O)ccc1OC(=O)c1ccc(F)cc1 | 13.6
Cc1ccc(/C(O)=C/c2nc3ccccc3[nH]c2=O)o1 | 130
O=C(Cc1ccccc1)Nc1ccc(Cl)c(-c2nc3cc(Cl)ccc3o2)c1 | -37.9
O=C(O)CN1C(=O)/C(=C\c2ccc(-c3ccccc3Cl)o2)SC1=S | -121
Cc1cc(C)nc(NS(=O)(=O)c2ccc(NC(=S)NC(=O)c3ccc(Br)cc3)cc2)n1 | 2.6
O=c1[nH]c(/C=C/c2ccccc2)c([N+](=O)[O-])c(=O)[nH]1 | 18.1
O=C(/C=C/c1cccc(C(F)(F)F)c1)Nc1cccc([N+](=O)[O-])c1 | 20.4
Nc1ccc(C(=O)Nc2cccc(O)c2)cc1 | 11.4
C=C(C)CNC(=S)NC1=C(C)N(C)N(c2ccccc2)C1=C | -10.7
CN1CCN(c2ccc3c4c(cccc24)C(=O)c2ccccc2-3)CC1 | 2.9
O=C(Nc1ccc2nn(-c3ccc(Cl)cc3)nc2c1)c1cccnc1 | 29.6
CC(=O)N/C(=C\c1ccccc1)C(=O)NC(CC(C)C)C(=O)O (configuration not stated) | -2.1
COc1ccc(NC(=O)c2ccccc2NC(=O)c2ccc(C)cc2)cc1 | -10.2
CCOn1c(=O)c(-c2cccs2)[n+]([O-])c2ccccc21 | 121

SMILES | displacement [%]
O=S(=O)(NC(=S)c1ccccc1)c1ccc(I)cc1 | 11.9
NC(=O)c1c(NC(=O)c2ccco2)sc2c1CCC2 | 4.5
COc1ccc(/C=C(\C#N)c2nc3ccccc3[nH]2)cc1OC | 11
Cc1cccc(-n2c(CCN3C(=O)c4ccccc4C3=O)nc3ccccc3c2=O)n1 | -0.9
Cc1ccnc(NC(=O)COc2ccc(Cl)c(C)c2)c1 | 1.5
CC(NC(=O)c1ccc(F)cc1)C1CC1 (configuration not stated) | 4.6
O=c1[nH]c(=S)[nH]c2c1C1(CCCC1)Cc1ccccc1-2 | -4.2
O=C(NNC(=O)c1ccc2c(c1)OCO2)NC1CCCCC1 | 10.1
Cc1ccc(/C(O)=C/c2nc3ccc([N+](=O)[O-])cc3oc2=O)o1 | -6.6
CC1CCC2(CC1)C(C#N)=C(SCC(N)=O)NC(=O)C2C#N (configuration not stated) | -7.2
Cc1ccc2c(c1)C1C=CCC1C(c1ccccc1[N+](=O)[O-])N2 (configuration not stated) | 6.9
CCOc1ccc(N(CC(=O)Nc2cccc3cccnc23)S(=O)(=O)c2ccccc2)cc1 | -39.5
Cc1cc(C=C2C(=O)NC(=S)NC2=O)c(C)n1-c1ccc(N2CCOCC2)cc1 | 22.3
Cc1cc(C(=O)O)ccc1-n1c(C)ccc1C | 81.4
N/C(Cc1cccc2ccccc12)=N\OC(=O)c1ccc(F)cc1 | 31.7
COc1cc(Br)c(/C=c2/sc3nc4ccccc4n3c2=O)cc1OC | 132
O=C(C1=C(O)C(=O)N(c2nncs2)C1c1cccc([N+](=O)[O-])c1)c1cccs1 (configuration not stated) | 7.1
CC(=O)N/N=C/c1cc(C)n(-c2ccc(Cl)cc2Cl)c1C | -7.1
CN1CCC(O)N1C(=O)c1ccccc1O (configuration not stated) | 12.7
CCCOc1ccc(N2C(=O)CC(NCc3cccnc3)C2=O)cc1 (configuration not stated) | 1.7
O=C1C(=C/C=C/c2ccccc2)C(=O)c2ccccc21 | 75
CN(C)c1ccc(/C=C2\SC(N3CCN(C4=NC(=O)/C(=C\c5ccc(N(C)C)cc5)S4)CC3)=NC2=O)cc1 | -12.9

SMILES | displacement [%]
CCOC(=O)C1=C(C)NC(=O)/C1=C\c1cccs1 | 108
O=C(O)c1ccccc1C(=O)c1ccc(Cl)c(N2C(=O)CCC2=O)c1 | -1.3
CCc1ccccc1NC1=C(Cl)C(=O)N(c2ccc(C)cc2C)C1=O | 16.8
FC(F)(F)c1ccccc1CN1CCN(Cc2c[nH]c3ccccc23)CC1 | -5.2
Cc1c(Cl)cccc1-c1ccc(/C=N/N=C2\NC(=O)CS2)o1 | 133
COc1ccc(-n2cnc3cc(Nc4nnc(C)c5ccccc45)ccc32)cc1 | 0.8
Cc1ccc(-c2[nH]n3c(=O)c4c(nc3c2C)CCC4)cc1 | 60.8
CN1C(=O)NC(=O)/C(=C\c2cc(Cl)c(OCC(=O)O)c(Cl)c2)C1=O | -3.5
COC(=O)C1=C(C)N(c2ccccc2F)C(=O)/C1=C\c1ccc(F)cc1 | 2.3
COc1ccc(/C=C/C(=O)NC(=S)Nc2ccc(I)cc2)cc1 | 14.3
CC(Oc1ccc(/C=C2/SC(=S)N(Cc3ccccc3)C2=O)cc1)c1ccccc1 (configuration not stated) | 123
COc1ccccc1-n1c(SCC(=O)c2ccccc2)nc2ccccc2c1=O | -4.7
Cc1ccccc1OCCOc1cccc(/C=C2/SC(=S)N(C)C2=O)c1 | 1.2
CCOC(=O)c1ccc(NC(=O)c2cc(-c3cccs3)nc3ccccc23)cc1 | 4.7
COC(=O)CN1C(=O)/C(=C/c2ccc(OCc3ccc(Cl)cc3)c(OC)c2)SC1=S | 87.2
C=CCN(CC=C)C(=O)COc1ccc(Cl)cc1 | -5.1
Cc1cc(Cl)ccc1OCC(=O)Nc1sc(C)c(C)c1C(N)=O | 79.1
O=C(O)CCC(=O)Nc1ccc(S(=O)(=O)N2CCCCCC2)cc1 | 3
COc1cc(/C=C2\SC(=S)N(c3ccc(F)cc3)C2=O)cc(OC)c1OC | 3.3
